# In publication PMC8384837, “Expanding the binding specificity for RNA recognition by a PUF domain”:
# Key:
# Assay in all cases: yeast three-hybrid, YBZ-1, SC-Leu-His + 0.5 mM 3-AT, 4 days
# Settings in all cases: tags: N-Gal4 AD-HA kept; label: inside an RPR1-promoter hybrid RNA with tandem MS2 sites; ssRNA
# PUM1 PUF domain R3-RMW = PUM1 PUF domain R3-RMW (Homo sapiens, UniProt Q14671 828-1176, C935R;R936M;Q939W)
# Procedure, shortened: (§1)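 The interaction score is the log change in variant frequency from input to selection. Scores were computed in log2 with a pseudocount of 1 for absent variants, using Illumina sequencing of PCR-amplified repeat regions. The input came from four days on SC-Leu and the selection from four days on SC-Leu-His + 0.5 mM 3-AT. The cells were strain YBZ-1 (LexA–MS2 coat fusion, HIS3 reporter) co-expressing Pumilio-1 PUF domain libraries and matching RNA elements from a centromeric plasmid.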
# PUM1 PUF domain R3-RSR = PUM1 PUF domain R3-RSR (Homo sapiens, UniProt Q14671 828-1176, C935R;R936S;Q939R)
# Procedure, shortened: as §1
# PUM1 PUF domain R3-MRW = PUM1 PUF domain R3-MRW (Homo sapiens, UniProt Q14671 828-1176, C935M;Q939W)
# Procedure, shortened: as §1
# PUM1 PUF domain R1-RSQ = PUM1 PUF domain R1-RSQ (Homo sapiens, UniProt Q14671 828-1176, S863R;R864S)
# Procedure, shortened: as §1
# PUM1 PUF domain R1-SWR = PUM1 PUF domain R1-SWR (Homo sapiens, UniProt Q14671 828-1176, R864W;Q867R)
# Procedure, shortened: as §1
# PUM1 PUF domain R3-FSN = PUM1 PUF domain R3-FSN (Homo sapiens, UniProt Q14671 828-1176, C935F;R936S;Q939N)
# Procedure, shortened: as §1
# PUM1 PUF domain R5-ARK = PUM1 PUF domain R5-ARK (Homo sapiens, UniProt Q14671 828-1176, C1007A;Q1011K)
# Procedure, shortened: as §1
# PUM1 PUF domain R5-NGR = PUM1 PUF domain R5-NGR (Homo sapiens, UniProt Q14671 828-1176, C1007N;R1008G;Q1011R)
# Procedure, shortened: as §1
# PUM1 PUF domain R5-LHI = PUM1 PUF domain R5-LHI (Homo sapiens, UniProt Q14671 828-1176, C1007L;R1008H;Q1011I)
# Procedure, shortened: as §1
# PUM1 PUF domain R7-RCR = PUM1 PUF domain R7-RCR (Homo sapiens, UniProt Q14671 828-1176, S1079R;N1080C;E1083R)
# Procedure, shortened: as §1
# PUM1 PUF domain R8-QWK = PUM1 PUF domain R8-QWK (Homo sapiens, UniProt Q14671 828-1176, N1122Q;Y1123W;Q1126K)
# Procedure, shortened: as §1
# PUM1 PUF domain R6-LWT = biological target: T1, PUM1 PUF domain R6-LWT (Homo sapiens, UniProt Q14671 828-1176, N1043L;Y1044W;Q1047T)
# T1 sequence: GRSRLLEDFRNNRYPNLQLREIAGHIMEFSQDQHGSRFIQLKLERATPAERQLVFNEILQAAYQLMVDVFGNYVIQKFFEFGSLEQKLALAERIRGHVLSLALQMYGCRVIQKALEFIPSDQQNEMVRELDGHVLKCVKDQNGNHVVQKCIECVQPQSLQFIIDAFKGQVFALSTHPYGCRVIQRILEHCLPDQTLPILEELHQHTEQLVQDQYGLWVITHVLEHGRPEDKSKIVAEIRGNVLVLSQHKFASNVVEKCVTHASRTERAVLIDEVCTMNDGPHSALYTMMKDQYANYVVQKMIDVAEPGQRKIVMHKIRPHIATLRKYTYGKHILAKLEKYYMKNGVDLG
# Procedure, shortened: as §1
# PUM1 PUF domain R4-AHV = PUM1 PUF domain R4-AHV (Homo sapiens, UniProt Q14671 828-1176, N971A;Q975V)
# Procedure, shortened: as §1
# PUM1 PUF domain R4-PYF = PUM1 PUF domain R4-PYF (Homo sapiens, UniProt Q14671 828-1176, N971P;H972Y;Q975F)
# Procedure, shortened: as §1
# PUM1 PUF domain R5-RYP = PUM1 PUF domain R5-RYP (Homo sapiens, UniProt Q14671 828-1176, C1007R;R1008Y;Q1011P)
# Procedure, shortened: as §1
# PUM1 PUF domain R2-SWF = PUM1 PUF domain R2-SWF (Homo sapiens, UniProt Q14671 828-1176, N899S;Y900W;Q903F)
# Procedure, shortened: as §1
# PUM1 PUF domain R8-HFT = PUM1 PUF domain R8-HFT (Homo sapiens, UniProt Q14671 828-1176, N1122H;Y1123F;Q1126T)
# Procedure, shortened: as §1
# PUM1 PUF domain R4-LNC = PUM1 PUF domain R4-LNC (Homo sapiens, UniProt Q14671 828-1176, N971L;H972N;Q975C)
# Procedure, shortened: as §1
# PUM1 PUF domain R2-MWG = PUM1 PUF domain R2-MWG (Homo sapiens, UniProt Q14671 828-1176, N899M;Y900W;Q903G)
# Procedure, shortened: as §1
sequence,measurement,setting,value
GGCUAGAACUAGUGGAUCCCCCGGCGCCCGGCGGCUCGAGCCCGGGUAAGUGUAAUUAGUCUGCAUGCCGCCGGGCGCCAUGCCUGCAGGUCGACUCUAGAAAACAUG,binding signal,PUM1 PUF domain R3-RMW,2.28 log2 enrichment (interaction score)
same,binding signal,PUM1 PUF domain R3-RSR,3.41 log2 enrichment (interaction score)
same,binding signal,PUM1 PUF domain R3-MRW,2.07 log2 enrichment (interaction score)
GGCUAGAACUAGUGGAUCCCCCGGCGCCCGGCGGCUCGAGCCCGGGUAAGUGUAAAUUGUCUGCAUGCCGCCGGGCGCCAUGCCUGCAGGUCGACUCUAGAAAACAUG,binding signal,PUM1 PUF domain R1-RSQ,5.08 log2 enrichment (interaction score)
same,binding signal,PUM1 PUF domain R1-SWR,0.84 log2 enrichment (interaction score)
GGCUAGAACUAGUGGAUCCCCCGGCGCCCGGCGGCUCGAGCCCGGGUAAGUGUAAAUCGUCUGCAUGCCGCCGGGCGCCAUGCCUGCAGGUCGACUCUAGAAAACAUG,binding signal,PUM1 PUF domain R1-RSQ,4.74 log2 enrichment (interaction score)
same,binding signal,PUM1 PUF domain R1-SWR,3.04 log2 enrichment (interaction score)
GGCUAGAACUAGUGGAUCCCCCGGCGCCCGGCGGCUCGAGCCCGGGUAAGUGUAAGUAGUCUGCAUGCCGCCGGGCGCCAUGCCUGCAGGUCGACUCUAGAAAACAUG,binding signal,PUM1 PUF domain R3-FSN,2.79 log2 enrichment (interaction score)
same,binding signal,PUM1 PUF domain R3-MRW,5.09 log2 enrichment (interaction score)
GGCUAGAACUAGUGGAUCCCCCGGCGCCCGGCGGCUCGAGCCCGGGUAAGUGUCAAUAGUCUGCAUGCCGCCGGGCGCCAUGCCUGCAGGUCGACUCUAGAAAACAUG,binding signal,PUM1 PUF domain R5-ARK,0.39 log2 enrichment (interaction score)
same,binding signal,PUM1 PUF domain R5-NGR,2.58 log2 enrichment (interaction score)
same,binding signal,PUM1 PUF domain R5-LHI,0.32 log2 enrichment (interaction score)
GGCUAGAACUAGUGGAUCCCCCGGCGCCCGGCGGCUCGAGCCCGGGUAAGUGUUAAUAGUCUGCAUGCCGCCGGGCGCCAUGCCUGCAGGUCGACUCUAGAAAACAUG,binding signal,PUM1 PUF domain R5-ARK,3.13 log2 enrichment (interaction score)
same,binding signal,PUM1 PUF domain R5-LHI,3.78 log2 enrichment (interaction score)
GGCUAGAACUAGUGGAUCCCCCGGCGCCCGGCGGCUCGAGCCCGGGUAAGUUUAAAUAGUCUGCAUGCCGCCGGGCGCCAUGCCUGCAGGUCGACUCUAGAAAACAUG,binding signal,PUM1 PUF domain R7-RCR,5.68 log2 enrichment (interaction score)
GGCUAGAACUAGUGGAUCCCCCGGCGCCCGGCGGCUCGAGCCCGGGUAAGUCUAAAUAGUCUGCAUGCCGCCGGGCGCCAUGCCUGCAGGUCGACUCUAGAAAACAUG,binding signal,PUM1 PUF domain R7-RCR,4.6 log2 enrichment (interaction score)
GGCUAGAACUAGUGGAUCCCCCGGCGCCCGGCGGCUCGAGCCCGGGUAAGUGUAAAUAGUCUGCAUGCCGCCGGGCGCCAUGCCUGCAGGUCGACUCUAGAAAACAUG,binding signal,PUM1 PUF domain R8-QWK,2.09 log2 enrichment (interaction score)
same,binding signal,PUM1 PUF domain R6-LWT,6.06 log2 enrichment (interaction score)
same,binding signal,PUM1 PUF domain R4-AHV,4.52 log2 enrichment (interaction score)
same,binding signal,PUM1 PUF domain R4-PYF,7.96 log2 enrichment (interaction score)
same,binding signal,PUM1 PUF domain R5-RYP,2.37 log2 enrichment (interaction score)
same,binding signal,PUM1 PUF domain R2-SWF,1.61 log2 enrichment (interaction score)
GGCUAGAACUAGUGGAUCCCCCGGCGCCCGGCGGCUCGAGCCCGGGUAAGGGUAAAUAGUCUGCAUGCCGCCGGGCGCCAUGCCUGCAGGUCGACUCUAGAAAACAUG,binding signal,PUM1 PUF domain R8-QWK,3.09 log2 enrichment (interaction score)
GGCUAGAACUAGUGGAUCCCCCGGCGCCCGGCGGCUCGAGCCCGGGUAAGUGAAAAUAGUCUGCAUGCCGCCGGGCGCCAUGCCUGCAGGUCGACUCUAGAAAACAUG,binding signal,PUM1 PUF domain R6-LWT,2.9 log2 enrichment (interaction score)
GGCUAGAACUAGUGGAUCCCCCGGCGCCCGGCGGCUCGAGCCCGGGUAAGCGUAAAUAGUCUGCAUGCCGCCGGGCGCCAUGCCUGCAGGUCGACUCUAGAAAACAUG,binding signal,PUM1 PUF domain R8-HFT,3.48 log2 enrichment (interaction score)
GGCUAGAACUAGUGGAUCCCCCGGCGCCCGGCGGCUCGAGCCCGGGUAAGUGUAUAUAGUCUGCAUGCCGCCGGGCGCCAUGCCUGCAGGUCGACUCUAGAAAACAUG,binding signal,PUM1 PUF domain R4-LNC,2.66 log2 enrichment (interaction score)
GGCUAGAACUAGUGGAUCCCCCGGCGCCCGGCGGCUCGAGCCCGGGUAAGUGUAAAGAGUCUGCAUGCCGCCGGGCGCCAUGCCUGCAGGUCGACUCUAGAAAACAUG,binding signal,PUM1 PUF domain R2-MWG,3.95 log2 enrichment (interaction score)
GGCUAGAACUAGUGGAUCCCCCGGCGCCCGGCGGCUCGAGCCCGGGUAAGUGUAAAAAGUCUGCAUGCCGCCGGGCGCCAUGCCUGCAGGUCGACUCUAGAAAACAUG,binding signal,PUM1 PUF domain R2-MWG,1.87 log2 enrichment (interaction score)
same,binding signal,PUM1 PUF domain R2-SWF,2.22 log2 enrichment (interaction score)
